Assay results reported in PubChem BioAssay (NCATS).
Several values for one entry are separate records, joined by “and”; a condition that tells them apart may be missing. Equal entries are not always repeated. Inconclusive results are not listed. Activity calls are given as the source filed them. Unless noted, calls come from the whole dose curve; as a rule, active = well fitted curve in the direction sought with a large enough effect; inconclusive = small, poorly fitted or top-dose-only effect, or another doubt; inactive = no such curve, though single readings can be large; an effect the other way counts as inactive or inconclusive.

Experiments:
[1] = S16 Schwann cell PMP22 intronic element beta-lactamase assay (AID 624044; calls by dose curve; note: nearly all actives have a fitted effect of over 15% in size); conditions: S16 rat Schwann cells, PMP22 element beta-lactamase FRET, 24 h; ratio activity, negative = inhibition: at 38.3 µM (top of the series) unless noted
Method in brief: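 Beta-lactamase reporter under a PMP22 intronic regulatory element in stable S16 rat Schwann cells; 24 h compound exposure. 460 nm blue signal normalized between DMSO (0%) and potassium clavulanate, with 535 nm FRET tracking viability; curves classed by r2 and response.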

[2] = tested on: AA1029; assay: qHTS profiling for inhibitors of Plasmodium falciparum proliferation (AID 504749); note: nearly all actives have a fitted effect of over 60% in size; note: potency is the fitted concentration of half-maximal effect; conditions: P. falciparum in erythrocytes, SYBR Green DNA, 72 h; series mostly up to 28.7 µM
Method in brief: (§1)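 Each compound contacts P. falciparum-infected red blood cells for 72 h at 37 C; lysis buffer (Tris, EDTA, saponin, Triton X, SYBR Green I) is added and fluorescence measured next morning; values normalized to controls.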

[3] = tested on: ATS189; assay: as above; conditions: P. falciparum in erythrocytes, SYBR Green DNA, 72 h; series mostly up to 28.7 µM
Method in brief: as §1

[4] = tested on: ATS95; assay: as above; conditions: P. falciparum in erythrocytes, SYBR Green DNA, 72 h; series mostly up to 28.7 µM
Method in brief: as §1

[5] = tested on: CP194; assay: as above; conditions: P. falciparum in erythrocytes, SYBR Green DNA, 72 h; series mostly up to 28.7 µM
Method in brief: as §1

[6] = tested on: CP215; assay: as above; conditions: P. falciparum in erythrocytes, SYBR Green DNA, 72 h; series mostly up to 28.7 µM
Method in brief: as §1

[7] = tested on: CP237; assay: as above; conditions: P. falciparum in erythrocytes, SYBR Green DNA, 72 h; series mostly up to 28.7 µM
Method in brief: as §1

[8] = tested on: CP247; assay: as above; conditions: P. falciparum in erythrocytes, SYBR Green DNA, 72 h; series mostly up to 28.7 µM
Method in brief: as §1

[9] = tested on: CP268; assay: as above; conditions: P. falciparum in erythrocytes, SYBR Green DNA, 72 h; series mostly up to 28.7 µM
Method in brief: as §1

[10] = tested on: CP325; assay: as above; conditions: P. falciparum in erythrocytes, SYBR Green DNA, 72 h; series mostly up to 28.7 µM
Method in brief: as §1

[11] = tested on: DIV14; assay: as above; conditions: P. falciparum in erythrocytes, SYBR Green DNA, 72 h; series mostly up to 28.7 µM
Method in brief: as §1

[12] = tested on: Dd2; assay: as above; conditions: P. falciparum in erythrocytes, SYBR Green DNA, 72 h; series mostly up to 28.7 µM
Method in brief: as §1

[13] = tested on: GB4; assay: as above; conditions: P. falciparum in erythrocytes, SYBR Green DNA, 72 h; series mostly up to 28.7 µM
Method in brief: as §1

[14] = tested on: P93_24; assay: as above; conditions: P. falciparum in erythrocytes, SYBR Green DNA, 72 h; series mostly up to 28.7 µM
Method in brief: as §1

[15] = tested on: P94_40; assay: as above; conditions: P. falciparum in erythrocytes, SYBR Green DNA, 72 h; series mostly up to 28.7 µM
Method in brief: as §1

[16] = tested on: PAD; assay: as above; conditions: P. falciparum in erythrocytes, SYBR Green DNA, 72 h; series mostly up to 28.7 µM
Method in brief: as §1

[17] = tested on: PC49; assay: as above; conditions: P. falciparum in erythrocytes, SYBR Green DNA, 72 h; series mostly up to 28.7 µM
Method in brief: as §1

[18] = tested on: SC27B; assay: as above; conditions: P. falciparum in erythrocytes, SYBR Green DNA, 72 h; series mostly up to 28.7 µM
Method in brief: as §1

[19] = target: Cytochrome P450 2D6 (Homo sapiens) (UniProt P10635); assay: qHTS Assay for Inhibitors and Substrates of Cytochrome P450 2D6 (AID 891); note: nearly all actives have a fitted effect of over 60% in size; note: potency is the fitted concentration of half-maximal effect
Method in brief: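 Luminescent read-out of luciferin formed by 5 nM human CYP2D6 demethylating 30 uM Luciferin-ME EGE (Km level) over 60 min at room temperature after NADPH regeneration addition. Data normalized to full inhibition by 1.43 uM quinidine.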

[20] = tested on: CP297; assay: qHTS profiling for inhibitors of Plasmodium falciparum proliferation (AID 504749); note: nearly all actives have a fitted effect of over 60% in size; note: potency is the fitted concentration of half-maximal effect; conditions: P. falciparum in erythrocytes, SYBR Green DNA, 72 h; series mostly up to 28.7 µM
Method in brief: as §1

Measured: Potency

Cytochrome P450 2D6 (Homo sapiens), sequence (P10635 whole entry, looked up): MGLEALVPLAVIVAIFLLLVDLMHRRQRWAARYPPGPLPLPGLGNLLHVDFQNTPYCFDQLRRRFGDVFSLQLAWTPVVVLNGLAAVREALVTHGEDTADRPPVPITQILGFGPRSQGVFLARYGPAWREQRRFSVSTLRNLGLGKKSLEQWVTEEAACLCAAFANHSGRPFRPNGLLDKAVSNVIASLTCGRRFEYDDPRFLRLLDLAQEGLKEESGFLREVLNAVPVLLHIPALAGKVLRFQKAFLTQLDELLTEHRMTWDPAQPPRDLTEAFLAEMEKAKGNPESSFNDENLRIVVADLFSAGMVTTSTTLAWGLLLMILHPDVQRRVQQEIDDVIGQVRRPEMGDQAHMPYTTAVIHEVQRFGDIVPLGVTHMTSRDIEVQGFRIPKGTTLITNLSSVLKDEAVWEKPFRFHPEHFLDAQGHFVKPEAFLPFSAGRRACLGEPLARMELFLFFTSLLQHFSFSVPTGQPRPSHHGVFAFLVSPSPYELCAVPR

CCNC[C@H](O)c1cccc(O)c1
not listed: [19] | [20]
inactive: all other assays above

CC[N@+]1(C)CCC[C@@H](OC(=O)C(O)(c2ccccc2)c2ccccc2)C1
active: [19] 5.01 µM

CN1CCc2cc3c(cc2[C@@H]1O)OCO3
active: [19] 7.94 µM

CC[C@@]1(c2ccc(N)cc2)CCC(=O)NC1=O
not listed: [1] | [19]
inactive: all other assays above

C[C@@]12CCC(=O)C=C1C=C[C@H]1[C@H]3CC[C@](O)(CCC(=O)O)[C@]3(C)CC[C@@H]12
not listed: [13] | [14] | [19]
inactive: all other assays above

COc1cc2c(cc1OC)[C@H](C)NCC2
inactive: [19]

COc1ccc2c(c1OC)C(=O)O[C@H]2[C@H]1c2cc3c(cc2CCN1C)OCO3
inactive: [19]

C[C@H]1CN(C2CCC(C#N)(c3ccc(F)cc3)CC2)CC[C@@]1(C(=O)O)c1ccccc1 (some centres undefined)
not listed: [19]
inactive: all other assays above

CN(C)C(=O)Oc1cc(OC(=O)N(C)C)cc([C@@H](O)CNC(C)(C)C)c1
active: [19] 7.94 µM
inactive: all other assays above

CCC[C@@](C)(COC(N)=O)COC(=O)NC(C)C
inactive: [19]

COc1ccc2c(c1OC)CN1CCc3cc4c(cc3[C@H]1C2)OCO4
inactive: [1]
active: [19] 0.0631 µM | [2] 2.51 µM | [4] 2.51 µM | [6] 2.03 µM | [20] 1.81 µM | [11] 2.56 µM | [13] 2.03 µM | [14] 2.51 µM | [15] 2.51 µM | [16] 3.16 µM

C[N+]1(C)[C@@H]2CC[C@H]1CC(OC(=O)[C@@H](CO)c1ccccc1)C2 (some centres undefined)
not listed: [19]
inactive: all other assays above

C[C@H](NC(C)(C)C)C(=O)c1cccc(Cl)c1
not listed: [7] | [8] | [12] | [19]
inactive: all other assays above

CC[C@@H]1[C@@H]2C[C@H]3[C@H]4N(C)c5ccccc5[C@@]45C[C@@H]([C@@H]2[C@@H]5O)N3[C@H]1O
active: [19] 3.98 µM
not listed: [6] | [7] | [11] | [14] | [15] | [16] | [17]
inactive: all other assays above

CC(=O)O[C@H]1CC[C@@]2(C)C(=CC[C@@H]3[C@H]2CC[C@]2(C)C(=O)CC[C@H]32)C1
not listed: [19]
inactive: all other assays above

C=C[C@H]1CN2CC[C@@H]1C[C@H]2[C@@H](O)c1ccnc2ccccc12
active: [19] 3.16 µM and 501 nM

CN1CC[C@]2(C)c3cc(O)ccc3N(C)[C@@H]12
active: [19] 25.1 µM

CC(=O)OCC(=O)[C@@H]1CC[C@H]2[C@H]3CC[C@H]4C[C@@H](O)CC[C@]4(C)[C@@H]3C(=O)C[C@@]12C
not listed: [19]
inactive: all other assays above

NCC[C@H](O)C(=O)N[C@H]1C[C@@H](N)[C@@H](O[C@H]2O[C@@H](CN)[C@@H](O)[C@@H](O)[C@@H]2N)[C@@H](O[C@H]2O[C@@H](CO)[C@@H](O)[C@@H]2O)[C@@H]1O
not listed: [19]
inactive: all other assays above

CCN(CC)C(=O)N[C@@H]1C[C@H]2c3cccc4[nH]cc(c34)C[C@@H]2N(C)C1
active: [19] 0.0158 µM

COc1cc2c(cc1O)[C@H]1Cc3ccc(OC)c(O)c3CN1CC2
active: [19] 0.0316 µM

CNC[C@H](O)c1ccc(O)cc1
inactive: all assays above

C[N+]1([O-])[C@@H]2CC[C@H]1CC(OC(=O)[C@@H](CO)c1ccccc1)C2 (some centres undefined)
not listed: [19]
inactive: all other assays above

CC1=C2[C@@H]3OC(=O)[C@@H](C)[C@@H]3CC[C@]2(C)C=CC1=O
not listed: [2] | [3] | [8] | [14] | [16] | [18] | [19]
inactive: all other assays above

C[C@H](N)[C@@H](O)c1ccccc1
not listed: [19]
inactive: all other assays above

CN1Cc2c(ccc3c2OCO3)[C@@H]2[C@@H](O)Cc3cc4c(cc3[C@@H]21)OCO4
active: [19] 199 nM and 79.4 nM

CCN[C@]1(c2cccs2)CCCCC1=O
not listed: [7] | [13] | [15] | [19]
inactive: all other assays above

CN1CCc2cc3c(cc2[C@@H]1[C@@H]1OC(=O)c2c1ccc1c2OCO1)OCO3
inactive: [19]

CN1[C@@H](C[C@@H](O)c2ccccc2)CCC[C@@H]1C[C@H](O)c1ccccc1
active: [19] 0.631 µM

CS(=N)(=O)CC[C@@H](N)C(=O)O (some centres undefined)
inactive: [19]

CN(C)[C@@H]1C(=O)C(C(N)=O)=C(O)[C@]2(O)C(=O)C3=C(O)c4c(O)ccc(Cl)c4[C@](C)(O)[C@H]3C[C@@H]12
not listed: [12] | [19]
inactive: all other assays above

CC[C@]1(c2cccc(O)c2)CCCCN(C)C1
active: [7] 3.16 µM | [12] 3.16 µM | [13] 4.55 µM
inactive: [1] | [8] | [14] | [17]

CC[C@H]1CN2CC[C@@H]1C[C@H]2[C@@H](O)c1ccnc2ccc(OC)cc12
active: [19] 3.16 µM

N[C@H]1C[C@H]1c1ccccc1
not listed: [19]
inactive: all other assays above

CC(C)N(CC[C@@](C(N)=O)(c1ccccc1)c1ccccn1)C(C)C
not listed: [13] | [19]
inactive: all other assays above

O=c1ccc2cc(O[C@H]3O[C@@H](CO)[C@@H](O)[C@@H](O)[C@@H]3O)c(O)cc2o1
not listed: [1] | [19]
inactive: all other assays above

COc1cc(N)c(Cl)cc1C(=O)N[C@@H]1CN2CCC1CC2
not listed: [19]
inactive: all other assays above

C[C@@H]1O[C@H](O[C@@H]2C=C3CC[C@H]4[C@@H](CC[C@]5(C)[C@@H](c6ccc(=O)oc6)CC[C@]45O)[C@@]3(C)CC2)[C@@H](O)[C@H](O)[C@@H]1O
not listed: [19]
inactive: all other assays above

C[N+]1=Cc2cc3c(cc2CC1)OCO3
active: [19] 15.8 µM

c1cncc([C@H]2CCCCN2)c1
active: [19] 12.6 µM

COc1cc2c(c(OC)c1OC)-c1ccc(O)c(=O)cc1[C@@H](NC(C)=O)CC2
inactive: [19]

CN[C@@H](C)[C@H]1CC[C@@H](N)[C@@H](O[C@@H]2[C@@H](O)[C@@H](O[C@H]3OC[C@@](C)(O)[C@@H](NC)[C@@H]3O)[C@H](N)C[C@@H]2N)O1 (tested in a mixture with another compound)
not listed: [6] | [19]
inactive: all other assays above

Clc1ccc([C@@H](OCCN2CCCCC2)c2ccccc2)cc1
inactive: [1] | [7] | [20]
active: [19] 0.0158 µM | [3] 3.16 µM | [12] 4.47 µM | [13] 5.73 µM | [14] 3.55 µM | [15] 3.55 µM

ClC1=C(Cl)C2(Cl)C3C4CC(C5OC45)C3C1(Cl)C2(Cl)Cl (centres undefined)
not listed: [4] | [9] | [15] | [19] | [20]
inactive: all other assays above

COc1cc2c(cc1O)C[C@H]1c3c(cc(O)c(OC)c3-2)CCN1C
active: [19] 7.94 µM

CN1C[C@H](CO)C=C2c3cccc4[nH]cc(c34)C[C@@H]21
active: [19] 0.126 µM
